The results in this text go back to PubChem BioAssay (NCATS).

Records with an inconclusive call do not appear. Active and inactive are the calls of the source. Calls follow the shape of the dose curve; as a rule, active = well fitted inhibition curve with a large enough effect; inconclusive = small, poorly fitted or top-dose-only effect; inactive = no such curve, though single readings can be large or run the other way.
Potency is read from the fitted curve at half-maximal effect.

The test can be described thus: qHTS Screen of the MIPE 4.0 Collection Against Ewings Sarcoma (RDES) (AID 1259252). Also: nearly all actives have a fitted effect of over 35% in size.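 As to viability (percent of control): 100% = DMSO-treated cells and 0% = medium-only wells without cells.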 As to conditions: RD-ES Ewing sarcoma viability, CellTiter-Glo, 48 h; series mostly up to 45.8 µM; viability (percent of control): at the top concentration. The text has this: There is a large unmet medical need for treatments for Ewing sarcoma, a pediatric sarcoma. We sought to identify compounds that inhibited Ewing sarcoma cells in vitro with the goal to then test promising drugs in two drug combinations in vitro to look for synergistic drug combinations. Promising combinations would then proceed to additional validation, including in vivo testing.
Using the NCATS developed oncology compound library called the Mechanism of Interrogation Plate (MIPE), four Ewing sarcoma cell lines were evaluated (TC32, TC71, RDES, EW8). Compounds, in a 12-point titration series, were incubated with cells for 48 hours and the read out was cell viability (CellTiter-Glo from Promega). These initial experiments were used to select appropriate concentrations of each single agent for subsequent two-drug matrix combinations such that the concentrations in the matrices would span both activity and non-activity.
Cells, in the log phase of growth, were seeded in 5 uL of RPMI plus 5% FBS, […] L-glutamine, 100 U/ml penicillin and 100 ug/ml streptomycin into 1536-well solid-bottom white tissue culture treated Greiner Bio One Plates (789173-F) using a MultiDrop Combi (Thermofisher Scientific) dispenser and a small sterile cassette. One column was media alone to be used as a :"no cells" control. The plates were then covered with sterilized stainless steel gasketed lids from Kalypsys. After allowing cells to attach for 4 hours, 23 nL of test compound or control (negative control DMSO and positive control 9.2 uM Bortezomib-final) were added from a 1536-well polypropylene compound source plate to each well using a 1536 head pin tool from Kalypsys. Cells were then incubated for 48 hours at 37C, 95% relative humidity and 5% CO2. After 48 hours, plates were removed from the incubator and 3 uL of CellTiter-Glo (Promega) was added using an Aurora Flying Reagent Dispenser Bioraptor. Plates were incubated at room temperature for 10 minutes prior to reading the luminescence on the Viewlux (PerkinElmer). The relative luciferase units are used to calculate the percent activity using the activity of DMSO in the cells and no cells columns for normalization of no inhibition and full inhibition respectively.
Turning to `O=C(O)CSCC(=O)NC1CCSC1=O` (stereo not given), the “viability (percent of control)” value is 134% (inactive).
As for `Nc1[nH]c(=O)ncc1F`, the “viability (percent of control)” value is 101% (inactive).
Regarding `COc1cc(NS(=O)(=O)c2ccc(N)cc2)nc(OC)n1`, the “viability (percent of control)” value is 124% (inactive).
`CC(C)Cn1cnc2c(N)nc3ccccc3c21`: the Potency was 16.6 µM (active).
The same measure, in the same setting: for `CC1=CC(=O)c2ccccc2C1=O` the value was 18.7 µM (active).
Turning to `CC1CC2C3CCC4=CC(=O)C=C[C@]4(C)[C@@]3(F)[C@@H](O)C[C@]2(C)[C@@]1(O)C(=O)CO` (stereo not given in full), the “viability (percent of control)” value was 121% (inactive).
Turning to `CCOCC(O)COc1ccc(NC(=O)CC[S+](C)C)cc1` (stereo not given), the “viability (percent of control)” value was 128% (inactive).
As to `CN1CCCC(n2nc(Cc3ccc(Cl)cc3)c3ccccc3c2=O)CC1` (stereo not given), the Potency was 1.05 µM (active).
Turning to `N[C@@H](Cc1ccc(O)c(O)c1)C(=O)O`, the “viability (percent of control)” value was 127% (inactive).
For `CCCCc1oc2ccc(NS(C)(=O)=O)cc2c1C(=O)c1ccc(OCCCN(CCCC)CCCC)cc1`, the Potency was 23.5 µM (active).
As to `O=c1oc2c(O)c(O)cc3c(=O)oc4c(O)c(O)cc1c4c23`, the “viability (percent of control)” value is 123% (inactive).
On to `COC(=O)Nc1nc2ccc(C(=O)c3ccccc3)cc2[nH]1`, for which the Potency was 0.662 µM (active).
Consider `CC1=C(C(=O)O)N2C(=O)[C@@H](NC(=O)C(N)c3ccccc3)[C@H]2SC1` (stereo not given in full), for which the “viability (percent of control)” value is 115% (inactive).
For the compound `CC(C)OC(=O)C(C(=O)OC(C)C)=C1SC=CS1`, the “viability (percent of control)” value is 122% (inactive).
In the case of `CCCN[C@H]1CCc2nc(N)sc2C1`, the “viability (percent of control)” value is 118% (inactive).
Still for that read-out and setting: for `CN(C)CCc1c[nH]c2ccc(CS(=O)(=O)N3CCCC3)cc12` the value was 115% (inactive).
As to `O=C(O)c1ccc(-n2nc(-c3ccccc3O)nc2-c2ccccc2O)cc1`, the Potency was 20.9 µM (active).
For `CC1=NN(c2ccccc2)C(=O)C1`, the “viability (percent of control)” value is 121% (inactive).
For the compound `CCOC(=O)[C@H](CCc1ccccc1)N[C@H]1CS[C@H](c2cccs2)CN(CC(=O)O)C1=O`, the Potency was 4.18 µM (active).
Regarding `Clc1ccccc1CN1CCc2sccc2C1`, the “viability (percent of control)” value was 118% (inactive).
Turning to `O[C@@H](CNC[C@H](O)[C@H]1CCc2cc(F)ccc2O1)[C@@H]1CCc2cc(F)ccc2O1`, the Potency is 23.5 µM (active).
Turning to `Cc1c(-c2ccc(O)cc2)n(Cc2ccc(OCCN3CCCCCC3)cc2)c2ccc(O)cc12`, the “viability (percent of control)” value is 116% (inactive).
On the same count and under the same terms, for `CCC(C)(C)c1ccc(CC(C)CN2C[C@@H](C)O[C@@H](C)C2)cc1` (stereo not given in full) the value was 97.4% (inactive).
Turning to `N=C(N)c1ccc(OCCCCCOc2ccc(C(=N)N)cc2)cc1`, the Potency is 18.7 µM (active).
Take `OC(Cn1cncn1)(Cn1cncn1)c1ccc(F)cc1F`: the “viability (percent of control)” value was 121% (inactive).
Consider `COc1ccccc1OCC(O)COC(N)=O` (stereo not given), for which the “viability (percent of control)” value is 116% (inactive).
On to `CCOC(=O)c1ccc(OC(=O)CCCCCN=C(N)N)cc1`, for which the “viability (percent of control)” value was 129% (inactive).
Take `CCc1c2c(nc3ccc(OC(=O)N4CCC(N5CCCCC5)CC4)cc13)-c1cc3c(c(=O)n1C2)COC(=O)[C@]3(O)CC`: the Potency was 0.332 µM (active).
For the compound `CCOC(=O)c1ccc(C#Cc2ccc3c(c2)C(C)(C)CCS3)nc1`, the “viability (percent of control)” value was 117% (inactive).
Consider `CC(C)C[C@H](NC(=O)[C@H](CCc1ccccc1)NC(=O)CN1CCOCC1)C(=O)N[C@@H](Cc1ccccc1)C(=O)N[C@@H](CC(C)C)C(=O)[C@@]1(C)CO1`, for which the Potency is 0.0187 µM (active).
Turning to `CCCCCCNC(=O)n1cc(F)c(=O)[nH]c1=O`, the Potency was 13.2 µM (active).
On the same count and under the same terms, for `CC[C@H](C)C(=O)O[C@H]1C[C@@H](C)C=C2C=C[C@H](C)[C@H](CC[C@@H]3C[C@@H](O)CC(=O)O3)[C@H]21` the value was 18.7 µM (active); for `COc1ccc2cc3[n+](cc2c1OC)CCc1cc2c(cc1-3)OCO2`, 8.33 µM (active).
Regarding `CC[C@H](NC(C)C)[C@H](O)c1ccc(O)c2[nH]c(=O)ccc12`, the “viability (percent of control)” value was 98.7% (inactive).
Still for that read-out and setting: for `Cn1c(=O)c2c(ncn2CC(O)CO)n(C)c1=O` (stereo not given) the value was 133% (inactive); for `CCn1cc(C(=O)O)c(=O)c2cc(F)c(N3CCNCC3)cc21`, 113% (inactive); for `NCCCC(O)(P(=O)(O)O)P(=O)(O)O`, 132% (inactive).
As for `CC(C)NCC(O)c1ccc(NS(C)(=O)=O)cc1` (stereo not given), the Potency was 5.9 µM (active).
For `Cn1nnc2c(C(N)=O)ncn2c1=O`, the “viability (percent of control)” value was 134% (inactive).
Regarding `COc1cc2ncnc(Nc3cccc(Cl)c3)c2cc1OC`, the Potency is 0.118 µM (active).
